About 79,000 compounds went through this panel and 15% of them were active in at least one assay; those are over-represented in the sample as a whole. Values without a mark were called inactive. The source made the active and inactive calls. No stated cut-off is given here; in the data, active means growth inhibition above about 70%; inactive means the rest.

Test [1] can be described thus: NCI Yeast Anticancer Drug Screen. Data for the rad50 strain (AID 155).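 Further: 0% = growth of vehicle-only cultures of the same strain.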 The following applies: S. cerevisiae rad50 strain growth inhibition, active compounds read high. In short, it runs like this: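 Vehicle-treated cultures provide the reference for the growth inhibition reported for compound-exposed, repair-deficient yeast.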
Test [2] is described as follows: NCI Yeast Anticancer Drug Screen. Data for the mec2-1 strain (AID 157). The note with it: S. cerevisiae mec2-1 strain, active compounds read high. In short, it runs like this:
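Growth inhibition is read against vehicle-treated controls after compound exposure of the mec2-1 yeast strain, which is defective in DNA damage repair or cell cycle control.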

Test [3] is described as follows: NCI Yeast Anticancer Drug Screen. Data for the sgs1 mgt1 strain (AID 161).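 Further: 0% = growth of cultures given vehicle only.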 The note with it: S. cerevisiae sgs1 mgt1 strain, active compounds read high. Summed up:
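Yeast cells carrying a defined DNA-repair defect were exposed to test compounds. Growth inhibition was measured relative to vehicle-treated controls.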

Test [4] is described as follows: NCI Yeast Anticancer Drug Screen. Data for the cln2 rad14 strain (AID 165).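 Further: 0% = growth equal to vehicle treated cultures.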 The note with it: S. cerevisiae cln2 rad14 strain, active compounds read high. In short, it runs like this:
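Growth inhibition, relative to vehicle-treated controls, is the read-out. The test organism is a yeast strain with defined genetic alterations, cln2 rad14.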

Test [5] in a line: NCI Yeast Anticancer Drug Screen. Data for the bub3 strain (AID 167). The note with it: S. cerevisiae bub3 mutant strain, active compounds read high. In short, it runs like this: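 Mutant yeast screening strain plus compound; vehicle-treated cultures serve as the 0% inhibition reference.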
The nature of test [6]: NCI Yeast Anticancer Drug Screen. Data for the mlh1 rad18 strain (AID 175). The following applies: S. cerevisiae mlh1 rad18 strain growth inhibition, active compounds read high. In short, it runs like this: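 Cells of a genetically altered yeast strain, deficient in DNA damage repair, were treated with compound. Their growth was then compared with that of vehicle-treated cultures to give inhibition.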

Where [7] appears, read: at 5.0 µM (retest, dose inferred, filed as 0.5).
[8] abbreviates: at 50.0 µM (retest, dose inferred, filed as 5.0).

Consider `Oc1ccc(C(O)(c2ccccc2)c2ccccc2)c2ccccc12`, for which the growth inhibition in test [1] (setting [7]) was 45%; in test [1] (setting [8]) it was 94% (active); in test [1] (at 50.0 µM), 98.2% (active); in test [2] (setting [7]) it was 12%; in test [2] (setting [8]), 98% (active); in test [2] (at 50.0 µM), 97.9% (active). For the same compound, the growth inhibition in test [3] (setting [7]) is 59%; in test [3] (setting [8]), 93% (active); in test [3] (at 50.0 µM), 98.5% (active); in test [4] (setting [7]) it was 28%; in test [4] (setting [8]), 67%; in test [4] (at 50.0 µM), 97.2% (active). Also, the growth inhibition was 7% in test [5] (setting [7]); 43% in test [5] (setting [8]); 98% (active) in test [5] (at 50.0 µM); 20% in test [6] (setting [7]); 96% (active) in test [6] (setting [8]); 97.5% (active) in test [6] (at 50.0 µM).
In the case of `O=CC(=O)CC(O)CO` (configuration not stated), the growth inhibition in test [1] (setting [7]) is 0%; in test [1] (setting [8]) it was 74% (active); in test [1] (at 50.0 µM), 78.4% (active); in test [2] (setting [7]), 5%; in test [2] (setting [8]) it was 69%; in test [2] (at 50.0 µM) it was 72.9% (active). Further, the growth inhibition was 4% in test [3] (setting [7]); 81% (active) in test [3] (setting [8]); 67.6% in test [3] (at 50.0 µM); 1% in test [4] (setting [7]); 94% (active) in test [4] (setting [8]); 89.3% (active) in test [4] (at 50.0 µM). Moreover, the growth inhibition is 0% in test [5] (setting [7]); 87% (active) in test [5] (setting [8]); 98.7% (active) in test [5] (at 50.0 µM); -14% in test [6] (setting [7]); 67% in test [6] (setting [8]); 76.3% (active) in test [6] (at 50.0 µM).
Regarding `CN1CCN(CC(=O)c2c(-c3ccccc3)[nH]c3ccccc23)CC1`, the growth inhibition was 68% in test [1] (setting [7]); 4% in test [1] (setting [8]); 33.2% in test [1] (at 50.0 µM); 56% in test [2] (setting [7]); 1% in test [2] (setting [8]); 15.8% in test [2] (at 50.0 µM). Also, the growth inhibition in test [3] (setting [7]) was 66%; in test [3] (setting [8]), 7%; in test [3] (at 50.0 µM) it was 9.45%; in test [4] (setting [7]) it was 50%; in test [4] (setting [8]), 21%; in test [4] (at 50.0 µM) it was 33.1%. In addition, the growth inhibition in test [5] (setting [7]) is 58%; in test [5] (setting [8]), 4%; in test [5] (at 50.0 µM) it was -9.9%; in test [6] (setting [7]), 80% (active); in test [6] (setting [8]) it was 1%; in test [6] (at 50.0 µM), 8.15%.
In the case of `c1ccc2c(c1)Cc1nc3ccccc3nc1-2`, the growth inhibition is -33% in test [1] (setting [7]); 93% (active) in test [1] (setting [8]); 98.3% (active) in test [1] (at 50.0 µM); -42% in test [2] (setting [7]); 93% (active) in test [2] (setting [8]); 98.2% (active) in test [2] (at 50.0 µM). In addition, the growth inhibition was -59% in test [3] (setting [7]); 86% (active) in test [3] (setting [8]); 90.6% (active) in test [3] (at 50.0 µM); -56% in test [4] (setting [7]); 88% (active) in test [4] (setting [8]); 90% (active) in test [4] (at 50.0 µM). Further, the growth inhibition in test [5] (setting [7]) is -65%; in test [5] (setting [8]), 90% (active); in test [5] (at 50.0 µM), 97.4% (active); in test [6] (setting [7]) it was -118%; in test [6] (setting [8]), 92% (active); in test [6] (at 50.0 µM), 97.8% (active).
In the case of `COC(C(=O)O)c1ccccc1` (configuration not stated), the growth inhibition in test [1] (setting [7]) was -1%; in test [1] (setting [8]), 9%; in test [1] (at 50.0 µM) it was 75% (active); in test [2] (setting [7]), -1%; in test [2] (setting [8]), -3%; in test [2] (at 50.0 µM) it was 8.9%. Moreover, the growth inhibition in test [3] (setting [7]) is -2%; in test [3] (setting [8]) it was -2%; in test [3] (at 50.0 µM), 74.8% (active); in test [4] (setting [7]), 1%; in test [4] (setting [8]) it was -5%; in test [4] (at 50.0 µM), -1.95%. Besides, the growth inhibition in test [5] (setting [7]) was -2%; in test [5] (setting [8]) it was 1%; in test [5] (at 50.0 µM) it was 47.1%; in test [6] (setting [7]) it was -3%; in test [6] (setting [8]), 0%; in test [6] (at 50.0 µM), 79.5% (active).
For the compound `NCCc1ccc2oc3cc(=O)c4ccccc4c-3nc2c1`, the growth inhibition is 3% in test [1] (setting [7]); 22% in test [1] (setting [8]); 45.4% in test [1] (at 50.0 µM); -1% in test [2] (setting [7]); 30% in test [2] (setting [8]); 24.7% in test [2] (at 50.0 µM). Further, the growth inhibition in test [3] (setting [7]) was 7%; in test [3] (setting [8]) it was 46%; in test [3] (at 50.0 µM), 43.8%; in test [4] (setting [7]), 1%; in test [4] (setting [8]), 8%; in test [4] (at 50.0 µM) it was 28.7%. For the same compound, the growth inhibition in test [5] (setting [7]) was 0%; in test [5] (setting [8]) it was 30%; in test [5] (at 50.0 µM), 56.2%; in test [6] (setting [7]) it was 3%; in test [6] (setting [8]) it was 41%; in test [6] (at 50.0 µM) it was 80.8% (active).
Consider `CCCCCSc1nc2ncnc(N)c2[nH]1`, for which the growth inhibition is 1% in test [1] (setting [7]); 4% in test [1] (setting [8]); 6.25% in test [1] (at 50.0 µM); 1% in test [2] (setting [7]); 9% in test [2] (setting [8]); -2.95% in test [2] (at 50.0 µM). The growth inhibition in test [3] (setting [7]) was -10%; in test [3] (setting [8]), -2%; in test [3] (at 50.0 µM) it was 1.65%; in test [4] (setting [7]) it was 4%; in test [4] (setting [8]), 6%; in test [4] (at 50.0 µM) it was 28.9%. Moreover, the growth inhibition in test [5] (setting [7]) is 7%; in test [5] (setting [8]) it was 16%; in test [5] (at 50.0 µM), -5.5%; in test [6] (setting [7]), 0%; in test [6] (setting [8]), 8%; in test [6] (at 50.0 µM), -14.5%.
Regarding `CC1(C)OC(C(COC(=O)c2ccc([N+](=O)[O-])cc2)OS(=O)(=O)c2ccc([N+](=O)[O-])cc2)C(C(SCc2ccccc2)SCc2ccccc2)O1` (configuration not stated), the growth inhibition in test [1] (setting [7]) was 12%; in test [1] (setting [8]), 97% (active); in test [1] (at 50.0 µM), 43.6%; in test [2] (setting [7]), 1%; in test [2] (setting [8]), 99% (active); in test [2] (at 50.0 µM) it was 33.5%. Moreover, the growth inhibition in test [3] (setting [7]) was 4%; in test [3] (setting [8]), 98% (active); in test [3] (at 50.0 µM) it was 46.6%; in test [4] (setting [7]) it was -9%; in test [4] (setting [8]), 92% (active); in test [4] (at 50.0 µM), 7.75%. The growth inhibition in test [5] (setting [7]) was -2%; in test [5] (setting [8]), 99% (active); in test [5] (at 50.0 µM), 15.3%; in test [6] (setting [7]), 8%; in test [6] (setting [8]), 98% (active); in test [6] (at 50.0 µM), 67%.
With `CCCN(CCC)Cc1cc2c(cc1O)CC[C@@H]1[C@@H]2CC[C@]2(C)C(=O)CC[C@@H]12`, the growth inhibition in test [1] (setting [7]) was 98% (active); in test [1] (setting [8]) it was 87% (active); in test [1] (at 50.0 µM), 84% (active); in test [2] (setting [7]), 100% (active); in test [2] (setting [8]), 89% (active); in test [2] (at 50.0 µM), 51.8%. Also, the growth inhibition in test [3] (setting [7]) was 100% (active); in test [3] (setting [8]), 62%; in test [3] (at 50.0 µM), 80.1% (active); in test [4] (setting [7]) it was 52%; in test [4] (setting [8]), 20%; in test [4] (at 50.0 µM), 60.9%. Moreover, the growth inhibition in test [5] (setting [7]) was 99% (active); in test [5] (setting [8]), 89% (active); in test [5] (at 50.0 µM) it was 37.5%; in test [6] (setting [7]), 99% (active); in test [6] (setting [8]) it was 94% (active); in test [6] (at 50.0 µM), 65.2%.

The values above are taken from PubChem BioAssay (NCI).
